According to ChEMBL document CHEMBL3433997, “St. Jude Leishmania screening dataset” (2016):

Legend:
Type in all cases: functional
[1] = molecular target: Solute carrier family 2, facilitated glucose transporter member 1 (Homo sapiens) (UniProt P11166); assay: ST_JUDE_LEISH: Cytotoxicity at 2uM final concentration against transgenic Leishmania Mexicana promastigotes LmGLUT1 that are glucose transport deficient and complemented with the human glucose transporter GLUT1. Activity is measured by DNA content using SYBR green in vitro
Chain of Solute carrier family 2, facilitated glucose transporter member 1 (Homo sapiens) (P11166 whole entry): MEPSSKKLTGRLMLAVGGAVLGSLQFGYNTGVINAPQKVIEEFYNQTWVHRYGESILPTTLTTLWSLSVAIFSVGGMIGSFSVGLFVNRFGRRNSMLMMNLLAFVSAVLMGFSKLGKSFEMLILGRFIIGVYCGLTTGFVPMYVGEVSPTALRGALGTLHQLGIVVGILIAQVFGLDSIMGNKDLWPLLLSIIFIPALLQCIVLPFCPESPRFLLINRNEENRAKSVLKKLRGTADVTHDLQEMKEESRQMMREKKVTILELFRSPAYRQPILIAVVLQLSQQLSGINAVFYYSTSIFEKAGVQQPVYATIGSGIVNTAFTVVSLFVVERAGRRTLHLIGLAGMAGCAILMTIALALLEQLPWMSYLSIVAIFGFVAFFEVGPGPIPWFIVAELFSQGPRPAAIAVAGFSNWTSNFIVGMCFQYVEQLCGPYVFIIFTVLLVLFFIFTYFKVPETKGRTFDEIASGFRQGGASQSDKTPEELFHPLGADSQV

[2] = molecular target: Hexose transporter 1 (Plasmodium falciparum) (UniProt O97467); assay: ST_JUDE_LEISH: Cytotoxicity at 2uM final concentration against transgenic Leishmania Mexicana promastigotes LmPfHT that are glucose transport deficient and complemented with the Plasmodium falciparum hexose transporter. Activity is measured by DNA content using SYBR green in vitro
[3] = molecular target: Glucose transporter (Leishmania mexicana) (UniProt O61059); assay: ST_JUDE_LEISH: Cytotoxicity at 2uM final concentration against transgenic Leishmania Mexicana promastigotes LmGT2 that are glucose transport deficient and complemented with the L. Mexicana glucose transporter 2. Activity is measured by DNA content using SYBR green in vitro

| SMILES | inhibition [1] | inhibition [2] | inhibition [3] |
| --- | --- | --- | --- |
| CCC(=O)N(c1ccccc1)C1CCN(CCCC(NC(=O)Nc2cc(C(F)(F)F)cc(C(F)(F)F)c2)c2ccc(Cl)c(Cl)c2)CC1 (stereo not drawn) | -1.01% | 0.47% | 0.22% |
| NC(=O)c1ccc(NCC(=O)Nc2cccc(-c3cccc(-c4nc5ccccc5[nH]4)c3)c2)cc1 | 2.82% | 4.21% | 0.95% |
| CC(=O)NCC(=O)NC1=NC(=N)N(OCc2ccc3ccccc3c2)C(C)(C)N1 | 2.26% | 1.66% | 0.35% |
| CNc1ccc(CNCc2ccc(-c3ccc(-c4nc5cc(F)ccc5[nH]4)cc3)cc2)cc1 | 3.2% | -0.46% | -0.33% |
| O=C(COc1ccc(Cl)c(Cl)c1)NCCCCCN1CCCN(C(=O)Nc2ccc(Cl)c(Cl)c2)CC1 | 4.35% | 3.1% | 2.27% |
| CCCCN(CCCC)CCCCNc1c2ccc(Cl)cc2nc2ccc(OC)cc12 | 14.5% | 17.5% | 13.3% |
| COc1ccc(CNCCc2cccs2)cc1-c1cccc(S(=O)(=O)NCCN2CCCC2)c1 | 2.17% | 2.94% | 0.9% |
| COc1cccc(CNC(=O)c2ccnc(-c3cccc(CN(C)C4CCN(C)CC4)c3)c2)c1 | -0.04% | -0.18% | 1.78% |
| CC(C)(C)OC(=O)Cn1cnc2cc(NC(=O)c3cc([N+](=O)[O-])cc([N+](=O)[O-])c3)ccc21 | 3.13% | 4.11% | 3.89% |
| O=S(=O)(Nc1cccc(CCN2CCC(N3CCCCC3)CC2)c1)c1ccc(Oc2ccccc2)cc1 | 4.33% | 4.71% | 2.69% |
| CCCOc1ccc2ccccc2c1CNCCCCCCNCc1c(OCCC)ccc2ccccc12 | 2.66% | 1.04% | -1.19% |
| CCOC(=O)c1ccc(-c2cnc(N)c(-c3nc4cccc(C)c4[nH]3)c2)cc1 | 6.18% | 6.96% | 4.47% |
| O=C(NCCc1cccc(Cl)c1Cl)c1cnc(N2CCN(c3ccncc3)CC2)c(Cl)c1 | 77.2% | 81.6% | 83.9% |
| COc1cc(Cc2cnc(N)nc2N)ccc1OCc1ccc(NC(C)=O)cc1 | 1.71% | 4.96% | 3.61% |
| Cc1cc(C)c(NC(=O)NC2CCN(CCCCCNC(=O)/C=C/c3ccc(Cl)c(Cl)c3)C2)c(C)c1 (stereo not drawn) | 2.03% | 2.36% | 2.29% |
| Cc1cccc2nc(-c3ccc(-c4ccc(CN5CCN(CC6CCCN(C)C6)CC5)cc4)s3)[nH]c12 (stereo not drawn) | 8.45% | 21.1% | 8.04% |

| SMILES | inhibition [1] | inhibition [2] | inhibition [3] |
| --- | --- | --- | --- |
| Cc1ccc(NC(=O)c2cccc(CN3CCCN(Cc4cccc(O)c4)CC3)c2)cc1 | -0.49% | 0.65% | 0.25% |
| O=C(Nc1ccc(Cl)c(C(F)(F)F)c1)NC1CCN(CCCCCNC(=O)C2CC2c2ccc(Cl)c(Cl)c2)CC1 (stereo not drawn) | 7.55% | 9.26% | 6.43% |
| COc1cc(CNC[C@@H](O)[C@H](Cc2ccccc2)NC(=O)c2cc(C3CCCC3)cc(N3CCCC3=O)c2)cc(OC)c1 | 2.44% | 5.82% | -1.06% |
| O=C(Nc1ccc(Cl)cc1Cl)NC1CCN(CCCCCNC(=O)C2CC2c2ccc(Cl)c(Cl)c2)CC1 (stereo not drawn) | 10.1% | 11.3% | 9.23% |
| COC(=O)c1cccc(CNCc2ccc(-c3ccc(-c4nc5cccc(C)c5[nH]4)s3)cc2)c1 | 6.31% | 2.96% | 1.56% |
| CCC(O)(C#Cc1c(C)nc(N)nc1N)CC | 2.19% | 2.72% | -0.68% |
| CO/C(=C\C=C\c1cc2cc(Cl)c(Cl)cc2[nH]1)C(=O)NCCCN(C)CCN(C)c1ccccc1 | 4.46% | 3% | 1.47% |
| Cc1ccnc(-n2c(C)cc(C=C3SC(=Nc4ccccc4)N(Cc4ccco4)C3=O)c2C)c1 | 2.02% | 2.85% | 4.69% |
| CCCNC(=O)c1cncc(-c2ccc(CNC3Cc4ccccc4C3)cc2)c1 | 0% | 0.51% | -1.1% |
| CCN(CC)CCN(Cc1ccc(-c2ccc(Br)cc2)cc1)C(=O)Cn1c(CCc2cccc(F)c2F)nc(=O)c2ccccc21 | 2.2% | 3.29% | 6.05% |
| COc1ccc(Nc2nc(NCc3cccnc3)cc(-c3ccc(OC)cc3)n2)cc1 | -0.44% | 0.66% | -0.82% |
| CN(C)c1ccc(C=Cc2nc(=O)c3ccccc3o2)cc1 | 1.38% | 3.22% | 0.74% |
| COc1cccc(-c2nc(Nc3ccncc3)c3ncn(C)c3n2)c1 | 3.21% | 3.6% | 2.65% |
| CCNc1cc(C(=O)N[C@@H](Cc2cc(F)cc(F)c2)[C@H](O)CNCc2cccc(C(F)(F)F)c2)cc(N2CCCCS2(=O)=O)c1 | -0.07% | -0.7% | -1.62% |
| Cc1cccc(CNc2nc(C)cc(NCCC(=O)NCc3cccc(F)c3)n2)c1 | 7.68% | 7.53% | 4.51% |
